Screening data from PubChem.
Pf Dd2 growth: blocks in vitro growth of P. falciparum Dd2. P. falciparum Dd2 growth, SYBR Green, 72 h. Potency, µM (titrated, usually from 28.9 µM), for inactives: at the top dose activity, negative = inhibition, most hits filed as inhibitors. actives 4.3% (n = 120,000). AID 1347417; active = well fitted inhibition curve with a large enough effect;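 note: plate controls were DMSO vehicle for no effect and reference drug for full effect; nearly all actives have a fitted effect of over 65% in size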
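Infected erythrocytes (Dd2, 0.3% parasitemia, 2.5% hematocrit final) are added to compound in RPMI-1640/Albumax II medium, grown 72 h at 37C in low oxygen, then lysed with saponin/Triton-X containing SYBR Green and read by fluorescence.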
* marks the source's active call; other numbers are inactive results; i = inactive; [ ] = another dose, or the depositor's remark. Shown is part of a subset that was picked to be rich in hits. Potency is the fitted concentration of half-maximal effect.

SMILES	Pf Dd2 growth
O=C(c1ccoc1)N1CCC(c2noc(CO)n2)C1 (stereo not given)	-9%
CS(=O)(=O)N1CC2(CCCN2Cc2ccc(Cl)cc2)Cc2ccccc21 (stereo not given)	-20%
Cc1nc(CCC(=O)NCc2cc(Cl)cc3c(C)c(-c4ccccc4)[nH]c23)n[nH]1	-5%
CCC(=O)N1CCc2cc(Br)cc(S(=O)(=O)CCC(=O)Nc3ccc(CC)cc3)c21	-5%
CCCNC(=O)c1ccc(-n2c(-c3ccccc3)cc3c2CCC(C)C3)cc1 (stereo not given)	i
CNC(=O)[C@@H]1C[C@@H](O)CN1C1CCN(C(=O)c2ccccc2OC)CC1	-22%
CC1(c2noc(-c3ccccn3)n2)CCN(C(=O)CCc2nc3ccc(Cl)cc3[nH]2)CC1	5.6µM*
O=C(Cn1ccn2nc(-c3ccccc3)c(CO)c2c1=O)Nc1cccc(F)c1	-8%
CCOc1ccc(CC(=O)N2CCC(Cc3nc(-c4ccc(OC)cc4)no3)CC2)cc1	8.9µM*
Cc1cccc(CN2CCOc3c(O)cc(-c4ccccc4C)cc3C2)n1	8.9µM*
CC1=C[C@@H](CNC2CCN(C)CC2)[C@H](C(C)C)C[C@H]1Cc1nc2ccc(F)cc2[nH]1	-22%[44.1 µM]
COc1cccc(-c2noc(-c3ccc(NCCCSC)nc3)n2)c1OC	i
CCN(CC)C(=O)C[C@@H]1c2nc(NC(=O)CC(C)(C)C)sc2C[C@@H]2[C@](C)(CO)[C@H](O)CC[C@]21C	i
CC(C)CC(=O)NCCC1CCN(C(=O)Nc2cc(F)cc(F)c2)CC1	-19%
Cc1cnc(CCNS(=O)(=O)c2cccc(F)c2)n1C(C)C	-8%
COc1cccc(C(=O)N2C(C(=O)NCc3ccccc3F)COC23CCC(C)CC3)c1 (stereo not given)	-22%
COc1ccc(-c2cc(C(=O)Oc3ccccc3)c3cc(C)ccc3n2)cc1	4.5µM*
CN(C)S(=O)(=O)N1CCCC1C(=O)Nc1ccc(-c2cccc(F)c2)cc1 (stereo not given)	-6%
O=C(Nc1ccc(Br)cc1F)c1cc(S(=O)(=O)NC2CCCCC2)ccc1F	-15%
CNc1ccc(-c2noc([C@@H]3CCCN3Cc3cccnc3)n2)cn1	i
CO[C@H]1C(=O)N(C2CCN(C(=O)c3cnccc3C)CC2)[C@H]1c1ccncc1	22%
Fc1ccccc1CNC1(Cc2cc(-c3ccccn3)on2)COC1	-27%[44.1 µM]
CCn1c(C2CCCN(C(=O)c3nnn(Cc4ccccc4)c3C)C2)n[nH]c1=O (stereo not given)	13%
O[C@H]1[C@H](NCC2CCCCC2)[C@H]2CO[C@H](O2)[C@@H]1N1CCC(Cc2ccccc2)CC1	1.4µM*
CN(Cc1cccc(C(F)(F)F)c1)C(=O)Cc1ccc(F)cc1	i
SMILES	Pf Dd2 growth
CN1C(=O)CC(C(=O)O)C12CCN(Cc1cccc(-c3ccccc3)c1)CC2 (stereo not given)	-16%
Cc1c(CN(C)C(=O)CC2C(=O)NCCN2CC(C)(C)C)[nH]c2ccccc12 (stereo not given)	-3%
O=c1c2ccccc2nc(/C=C\c2ccc(F)cc2)n1-c1ccccc1F	i
Cn1cc(CN2C[C@@H]3C[C@H]2C(=O)N(CC2CC2)c2ccccc2O3)c2ccccc21	-1%[44.1 µM]
COc1cccc(-c2noc(CCCC(=O)N[C@H]3C[C@@H]4OCC[C@H]34)n2)c1	-14%
CCOc1cccc(-c2noc(-c3nnn4c3COC(c3ccc(OC)cc3)C4)n2)c1 (stereo not given)	-4%
Cc1ccc(C2C=C(c3ccc(Cl)cc3)Nc3nc(NS(=O)(=O)c4ccccc4)nn32)cc1 (stereo not given)	20%
O=S(=O)(c1cccs1)N1CCOC(Cc2cccc(F)c2)C1 (stereo not given)	i
CCCCCNC(=O)CCN(CC)C(=O)c1cc(C)oc1C	i
CC1CCN(C(=O)CSc2c3c(nc4cc(Cl)ccc24)CCCC3)CC1	-24%
CC(C)(C)N1CC(C(=O)NCCCc2ccc(Cl)cc2)CC1=O (stereo not given)	-17%
CCN(CC)c1ccc(NC(=O)Cn2c(C)c3cnn(-c4ccccc4)c(=O)c3c2C)c(C)c1	10%
COc1cc(OC)cc(C(=O)N2CCCN(c3cc(-c4ccc(C)c(C)c4)[nH]n3)CC2)c1	11µM*
O=C(C1CCCC1)N1CC2(CCN(C3CCCCC3)C2)Cc2ccccc21 (stereo not given)	10µM*
O=C(NCc1nnc2cc(-c3nc(C4CC4)no3)ccn12)c1c(F)cccc1F	i
COc1ccc(-c2noc(-c3nnn4c3COC(c3ccc(C)cc3C)C4)n2)cc1OC (stereo not given)	i
Cc1nn2c(c1-c1ccccc1OCc1ccccc1)N(C(=O)Cc1ccc3c(c1)OCO3)CCC2	-13%
CCNC(=O)c1ccc(CSc2nc3ccncc3n2Cc2ccc(F)cc2)cc1	7.9µM*
CCn1cc(CN2C[C@@H](CO)[C@H](NC(=O)C3CC3)C2)cn1	44%
O=C(CCC[C@@H]1[C@H]2CCCN3CCC[C@@H](CN1C(=O)c1cccnc1)[C@@H]23)NC1CCCCC1	-7%
COc1ccccc1CN1C[C@@H]2C(=O)N(Cc3ccc4c(c3)OCO4)C(=O)[C@@H]2C1	12%
OCc1cc(CC2(NCc3ccc(CO)o3)COC2)no1	19%[44.1 µM]
O=C(Cn1nc2n(c1=O)CCCCC2)N1CCN(c2ccc(F)cc2)CC1	32%
COC1CCOC2(CCN(C(=O)NCCc3ccccc3)CC2)C1 (stereo not given)	12%
CCn1cc(CN2CCN(C(=O)c3ccoc3)CC2)ccc1=O	11%
SMILES	Pf Dd2 growth
CC(=O)Nc1ccc2c(c1)S(=O)(=O)N=C(CC(C)C)N2CC(C)C	4µM*
CC(C)C[C@@H]1N[C@H](C(=O)NC2CCC2)Cc2cn(CC3CC3)c3cccc1c23	14µM*
O=C1CCCN1C1CCN(Cc2cccnc2)CC1	12%[44.1 µM]
CCOc1ccc(C2NC(=O)N(CC)C3=C2C(=O)OC3)cc1 (stereo not given)	-1%
O=C(Cn1c(=O)n(Cc2ccc(C(=O)NCc3ccccc3Cl)cc2)c(=O)c2ccccc21)Nc1ccc(F)cc1	-26%
Cc1ccc(-c2nnc(Nc3ccc(Br)cc3)c3ccccc23)cc1S(=O)(=O)NCC1CCCO1 (stereo not given)	10µM*
COc1ccc(C(=O)N[C@@H]2CN(C(=O)Nc3cccc(C#N)c3)CCC[C@H]2O)cc1	i
COc1ccc(-c2cc([C@H]3CN4CC[C@H]3C[C@@H]4CNC(=O)N3CCOCC3)nc(C)n2)cc1OC	-3%
COc1ccc(-c2noc([C@@H]3C[C@@H](O)CN3C(C)C)n2)cc1	-10%[44.1 µM]
CC(=O)NC1(C)CCCN(Cc2ccc(Oc3ccccc3)cc2)C1 (stereo not given)	i
CC(C)c1ccc(NC(=O)N[C@H]2CO[C@H]3[C@@H]2OC[C@H]3OC(=O)Nc2cccc(C(F)(F)F)c2)cc1	i
O=C(NCc1cccc(Cl)c1)c1noc(-c2ccc3c(c2)OCO3)n1	16%
Cc1oc2c(c1C(=O)NCc1ccncc1)CN(Cc1cccc(F)c1)CC2	10µM*
O=C1CN(C(=O)C2CNCC23CCOCC3)CCN1 (stereo not given)	19%
Cc1noc(-c2cccn3c(CNC(=O)c4cccc(N(C)C)c4)nnc23)n1	0.56µM*
Cc1ccc(NC(=O)CSc2nc3ccccc3c3nc(CCn4cncc4C)nn23)c(C)c1	8%
CCc1nc2c(c(-c3ccc(O)cc3)n1)CN(Cc1ccccc1OC)CC2	-17%
